POLB inh: qHTS Assay for Inhibitors of DNA Polymerase Beta; P06746; Pol beta primer extension/strand displacement, fluorescence kinetic; Potency, µM (series often up to 114 µM), inactives show at the top dose activity change, negative = inhibition, most hits filed as inhibitors; 1.3% of 340,000 active; AID 485314, 2010; note: % is set by controls: 0 for no effect and ±100 for the full control effect
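Pol beta (10 nM) was preincubated with compound for 15 min at room temperature. The reaction was then started with 50 nM substrate and read immediately and after a further 10 min at room temperature.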
POLI inh: qHTS for Inhibitors of Polymerase Iota | 1% of 390,000 active | Pol iota fluorescent replication assay, 10 min | AID 588590, 2011 | DNA polymerase iota (Homo sapiens), Q9UNA4 | Potency, µM (highest dose often 115 µM), for the others: at the top dose activity, negative = inhibition, most hits filed as inhibitors
Target sequence (Q9UNA4 whole entry, looked up): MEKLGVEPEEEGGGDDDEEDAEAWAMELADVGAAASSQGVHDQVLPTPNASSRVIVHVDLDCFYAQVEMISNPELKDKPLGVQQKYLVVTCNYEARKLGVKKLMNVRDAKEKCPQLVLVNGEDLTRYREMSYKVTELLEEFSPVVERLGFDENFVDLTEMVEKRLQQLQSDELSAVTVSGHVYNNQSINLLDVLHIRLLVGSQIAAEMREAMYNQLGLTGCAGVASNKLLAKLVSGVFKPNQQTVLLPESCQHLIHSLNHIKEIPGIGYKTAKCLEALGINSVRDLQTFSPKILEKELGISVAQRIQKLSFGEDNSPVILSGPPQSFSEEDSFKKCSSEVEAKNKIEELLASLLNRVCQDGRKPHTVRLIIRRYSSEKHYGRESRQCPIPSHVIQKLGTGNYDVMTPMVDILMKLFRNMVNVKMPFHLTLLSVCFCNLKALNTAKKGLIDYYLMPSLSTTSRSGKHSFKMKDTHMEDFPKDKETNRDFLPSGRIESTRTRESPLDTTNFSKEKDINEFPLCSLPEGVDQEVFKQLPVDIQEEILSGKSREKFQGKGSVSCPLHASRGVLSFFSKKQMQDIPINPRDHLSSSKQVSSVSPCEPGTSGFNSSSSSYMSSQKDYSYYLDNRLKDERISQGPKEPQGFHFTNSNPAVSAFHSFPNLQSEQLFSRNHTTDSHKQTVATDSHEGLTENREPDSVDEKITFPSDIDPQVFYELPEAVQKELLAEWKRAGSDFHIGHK
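Fluorescent replication assay read twice, at 0 min and 10 min after adding 50 nM (final) substrate. Enzyme (10 nM) and compounds were first incubated 15 min at room temperature; enzyme-free buffer wells were negative controls.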
POLH inh: qHTS for Inhibitors of Polymerase Eta. DNA polymerase eta (Homo sapiens), Q9Y253. recombinant Pol eta, fluorescent DNA replication assay. Potency, µM (highest dose often 114 µM), inactives show at the top dose activity change, negative = inhibition, actives largely listed as inhibitors. 1.2% of 390,000 active; note: % is set by controls: 0 for no effect and ±100 for the full control effect
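Pol eta (10 nM) was preincubated with compounds for 15 min at room temperature, after which fluorescent replication substrate (50 nM final) was added to start the reaction. Fluorescence was read kinetically at 0 and 10 min.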
FEN1 inhibitor: qHTS Assay for the Inhibitors of Human Flap endonuclease 1 (FEN1). P39748. AID 588795, 2011. Potency, µM (doses to about 114 µM), inactives show at the top dose activity change, negative = inhibition, hits mostly inhibitors. Recombinant FEN1 flap cleavage, fluorescence, 15 min. 0.35% of 390,000 active; note: % is set by controls: 0 for no effect and ±100 for the full control effect; nearly all actives have a fitted effect of over 65% in size
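Read-out was taken twice, immediately and after 15 min, following addition of 50 nM substrate to 10 nM FEN1 that had sat with test compound for 15 min at room temperature. Curves came from a four-parameter Hill model.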
POLK inh: qHTS for Inhibitors of Polymerase Kappa; DNA polymerase kappa (Homo sapiens), Q9UBT6; purified Pol kappa, fluorescent DNA synthesis assay, 10 min; Potency, µM (top dose mostly 107 µM), without a hit: top-dose activity, negative = inhibition, most hits filed as inhibitors; 0.53% of 400,000 active; note: % is set by controls: 0 for no effect and ±100 for the full control effect
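10 nM Pol kappa was preincubated with compounds for 15 min at room temperature. Reaction started with 50 nM (final) substrate. Fluorescence read kinetically at 0 and 10 min.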
WRN inhibitor: qHTS for Inhibitors of WRN Helicase | 0.46% of 360,000 active | Potency, µM (series often up to 114 µM), for inactives: top-dose activity change, negative = inhibition, actives largely listed as inhibitors | Bifunctional 3'-5' exonuclease/ATP-dependent helicase WRN (Homo sapiens), Q14191 | WRN helicase unwinding, fluorescent forked duplex, kinetic | AID 651768, 2012; note: % is set by controls: 0 for no effect and ±100 for the full control effect; nearly all actives have a fitted effect of over 55% in size
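Kinetic fluorescence helicase assay: unwinding of a quenched forked DNA duplex (100 nM final) with 2 mM ATP final raises red fluorescence (525/598 nm). Compounds sat 15 min at room temperature with 20 nM WRN beforehand.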
* hit, by the source's call; ? = inconclusive; nt = no result given; [ ] = another dose, or the depositor's remark. An excerpt weighted towards active compounds, which were near 2.4% of everything screened. Calls come from the whole dose curve; as a rule, active = well fitted curve in the direction sought with a large enough effect; inconclusive = small, poorly fitted or top-dose-only effect, or another doubt; inactive = no such curve, though single readings can be large; an effect the other way counts as inactive or inconclusive. Potency is the fitted concentration of half-maximal effect.

SMILES	POLB inh	POLI inh	POLH inh	FEN1 inhibitor	POLK inh	WRN inhibitor
CCSc1nnc(NC(=O)C2CCCCC2)s1	1%	20%	-17%	-2%	-5%	6%
Cc1cc(-c2nc3ncccc3o2)ccc1NC(=O)c1ccc([N+](=O)[O-])o1	nt	3.5µM*	50µM*	?	-11%	-36%
COc1ccc(/C=C2\SC(=Nc3ccccc3Cl)NC2=O)c(OC)c1	nt	nt	-18%	nt	nt	2%
COc1ccc(-n2c(SCC(=O)O)nc3sc4c(c3c2=O)CCCC4)cc1	-20%	12%	0%	-21%	-1%	-1%
CCOc1ccccc1N(CC(=O)Nc1ccccc1Br)S(=O)(=O)c1ccccc1	nt	nt	-5%	nt	nt	-6%
O=C(COC(=O)CNC(=O)c1ccccc1F)Nc1ncc(Cl)cc1Cl	nt	?	50µM*	5%	-23%	-11%[11.6 µM]
CSc1ccc(CNC(=O)c2cc3c(=O)n(Cc4ccco4)ccc3nc2C)cc1	?	?	-5%	89µM*	74%	nt
CCOC(=O)c1cccc(NC(=O)c2cncc(Br)c2)c1	4%	89µM*	2%	-5%	79µM*	0%[11.6 µM]
CN1CCc2nc3sc(C(=O)C45CC6CC(CC(C6)C4)C5)c(N)c3cc2C1	50µM*	0%	?	?	?	?
Cc1cc(C(F)(F)F)n2[nH]c(=O)c(N=Nc3ccccc3)c2n1	-20%	40µM*	12%	0%	?	0%[11.6 µM]
CCCCN1/C(=C/c2ccc3ccccc3[n+]2CC)Sc2ccccc21	50µM*	5%	-23%	40µM*	-40%	-2%
CCC(C)NC(=O)NC(=O)CSc1nnc(-c2ccccc2F)n1C1CC1 (centres undefined)	7%	27%	-8%	-4%	-5%	2%
CC(C)(C)c1ccc(C(=O)N/C(=C\c2cccc([N+](=O)[O-])c2)C(=O)Nc2cccc(C(=O)O)c2)cc1	?	62%	22µM*	?	-10%	?
CC(C)Oc1ccc(/C(O)=C2/C(=O)C(=O)N(Cc3cccnc3)C2c2ccco2)cc1 (centres undefined)	32µM*	?	3%	-5%	-7%	-10%
Cc1cnc(C(=O)OCC(=O)Nc2sc3c(c2C#N)CCC3)cn1	nt	?	22µM*	-4%	-24%	?
O=C(N/N=C/c1cccc(OC2CSC2)c1)c1ccccc1O	45µM*	?	?	-7%	-31%	?
O=c1oc2c(-c3ccc([N+](=O)[O-])cc3)cc(O)cc2s1	?	50µM*	?	-1%	?	56µM*
Cc1cc(C)nc(NC(=O)c2ccc([N+](=O)[O-])o2)n1	-27%	71µM*	?	-14%	-34%	-10%
CSc1ccccc1NC(=O)c1c(Br)cnn1C	6%	12%	-15%	-4%	-1%	4%
O=C(Nc1nc(-c2ccccn2)cs1)c1ccc([N+](=O)[O-])o1	?	22µM*	35µM*	1%	-19%	?
O=C(NCc1ccccc1)c1ccc(OC2CSC2)cc1	-22%	-9%	-7%	-2%	-14%	4%
Cc1cccc(N2CCN(C(=O)C3CCN(C(=O)c4cc5sccc5n4C)CC3)CC2)c1C	0%	4%	-14%	-19%	-23%	nt
O=C1OC(c2cccs2)=N/C1=C\c1ccc(-c2cccc(Cl)c2)o1	0%	?	?	-1%	-22%	-23%
O=C(Nc1ccc2nn(-c3ccccc3)nc2c1)c1ccc2c(c1)OCO2	40µM*	-9%	?	-22%	-31%	-25%
CCc1ccc(OCC(=O)NC(=S)Nc2ccc(C)cc2C)c(Br)c1	10%	79µM*	-2%	1%	-3%	-4%[57.1 µM]
SMILES	POLB inh	POLI inh	POLH inh	FEN1 inhibitor	POLK inh	WRN inhibitor
Cc1cccc(Nc2ncnc(N)c2[N+](=O)[O-])n1	8%	-27%	-14%	7%	-13%	2%
O=C(CN1C(=O)NC2(CCCCCC2)C1=O)N1CCN(c2ccccc2)CC1	nt	17%	-18%	-6%	-4%	-5%
CC1CCN(S(=O)(=O)c2ccc3c(c2)CCC(=O)N3CC(=O)Nc2cccc(C#N)c2)CC1	50µM*	?	79µM*	6%	-8%[60.1 µM]	nt
Cc1ccc(C(=O)ONc2ccc(N=NC(=O)c3ccccc3O)cc2)cc1	7%	2%	8.9µM*	1%	-21%	-35%[57.1 µM]
CCOC(=O)C1CCCN(C(=O)CCCn2c(=O)c3cccn3c3cccnc32)C1 (centres undefined)	13%	-11%	-11%	22%	-5%	1%
CCN(CC)c1ccc(C=C2C(=O)OC(c3ccccc3)OC2=O)cc1 (centres undefined)	12%	34%	?	-3%	-11%	50µM*
CCOc1ccc(CCNC(=O)c2nc(-c3cccc(F)c3)n3c2CCCCC3)cc1OCC	4%	?	-21%	-12%	89µM*	nt
O=C(/C=C/c1ccco1)NCc1ccc2c(c1)OCO2	20µM*	6%	-7%	0%	-1%	-2%
C=CC(C)(C)c1c(O)c(CC=C(C)C)c(O)c2c(=O)c3ccc(O)c(O)c3oc12	nt	-14%	-5%	-26%	-17%	-12%
O=C1SC(SCc2ccccc2)=N/C1=C\c1ccc(C(=O)O)cc1	4%	-2%	1%	-8%	-33%	-29%
CNC(=O)c1c(NC(=O)c2nc3ccccc3s2)sc2c1CCC2	45µM*	nt	nt	nt	nt	nt
O=C(O)c1ccccc1NC(c1ccccc1)c1ccc2cccnc2c1O (centres undefined)	nt	4%	?	-11%	-10%	14µM*
O=C(NC1CCCCC1)N1CCCc2ccccc21	83%	16%	-10%	-13%	-1%	9%
Cc1ccc(N2C(=O)[C@@H]3[C@H](C2=O)C2c4ccccc4C=CN2[C@@H]3C(=O)c2ccco2)c(C)c1 (some centres undefined)	21%	?	28µM*	-1%	-23%	-28%
Cc1ccc(-c2cc(C(=O)Nc3ccncc3)c3ccccc3n2)cc1	nt	25%	-11%	5%	3%	-4%
Cc1onc(-c2c(Cl)cccc2Cl)c1C(=O)N=C(N)N1CCOCC1	0%	17%	-19%	2%	0%	0%
CC1CCN(c2ncnc3c2cnn3-c2ccc(F)cc2)CC1	36%	3%	-14%	-14%	-16%[60.1 µM]	nt
Cn1c2ccccc2c(=O)c2cc(C#Cc3ccccn3)ccc21	-3%	-1%	-4%	-21%	-9%	-3%
CC1=C(C(=O)O)N2C(=O)C(NC(=O)c3ccn(C)n3)C2SC1 (centres undefined)	?	-2%	-17%	-1%	-14%	-6%
Cc1ccc(CN2C(=O)c3ccccc3C2C(=O)NCc2cccnc2)cc1 (centres undefined)	8%	18%	-15%	2%	-20%	-4%
Cc1c([N+](=O)[O-])cc(N2C(=O)C=CC2=O)cc1[N+](=O)[O-]	nt	10µM*	-14%	-2%	?	-12%

Compound activity: PubChem BioAssay, National Center for Advancing Translational Sciences (NCATS)
